High-throughput results deposited in PubChem BioAssay by National Center for Advancing Translational Sciences (NCATS).
ATXN2 expr inh: inhibitors of ATXN2 expression; AID 1745845; 360,000 compounds, 0.72% hits; HEK-293 ATXN2-luciferase reporter, luminescence, 24 h; Potency, µM (titrated, usually from 57 µM), for the others: at the highest dose activity change, negative = inhibition, usual class: inhibitors; also: potency is read from the fitted curve at half-maximal effect; % is scaled to controls: 0 for no effect and ±100 for the full control effect; nearly all actives have a fitted effect of over 55% in size
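qHTS (up to 57 uM final) was run with 24 h compound exposure of reporter cells at 37 °C. Each well was multiplexed: SteadyGlo luminescence measured ATXN2-luciferase expression after a fluorogenic Gly-Phe-AFC viability readout (25 uM final).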
ATXN viability: cell viability loss in ATXN counter-screen; S2 cells (HEK-293 line with an ATXN2-luciferase reporter) viability, CellTiter-Fluor protease fluorescence, 24 h; Potency, µM (series often up to 56.7 µM), usual class: cytotoxic; 400,000 compounds, 0.49% hits; AID 651635; also: potency is read from the fitted curve at half-maximal effect; nearly all actives have a fitted effect of over 40% in size
Six1-Eya2 blk: blocks human Six1 binding to Eya2. AlphaScreen GST-Six1/His-Eya2 binding, biochemical; active compounds read low. activity change, % (no concentration beside the values). 360,000 compounds, 0.56% hits; in the data active = activity change below about -65%; inconclusive = mostly about -30% to -63%; also: % is scaled to controls: 0 for no effect and ±100 for the full control effect
Target sequence (O00167 whole entry, looked up): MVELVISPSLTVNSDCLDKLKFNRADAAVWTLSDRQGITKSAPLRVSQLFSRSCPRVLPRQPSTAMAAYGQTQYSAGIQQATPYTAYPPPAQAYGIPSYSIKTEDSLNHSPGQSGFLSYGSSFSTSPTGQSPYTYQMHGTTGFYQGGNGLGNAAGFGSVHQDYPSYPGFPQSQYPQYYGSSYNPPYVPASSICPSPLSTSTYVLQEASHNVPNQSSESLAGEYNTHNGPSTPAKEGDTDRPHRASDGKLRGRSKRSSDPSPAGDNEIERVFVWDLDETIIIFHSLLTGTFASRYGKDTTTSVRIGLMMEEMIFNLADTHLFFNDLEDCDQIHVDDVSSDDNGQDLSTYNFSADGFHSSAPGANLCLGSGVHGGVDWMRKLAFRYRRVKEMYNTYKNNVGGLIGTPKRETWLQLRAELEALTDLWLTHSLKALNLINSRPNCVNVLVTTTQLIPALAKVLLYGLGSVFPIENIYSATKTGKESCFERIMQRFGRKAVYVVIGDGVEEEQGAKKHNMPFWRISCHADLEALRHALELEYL
Target sequence (Q15475 whole entry, looked up): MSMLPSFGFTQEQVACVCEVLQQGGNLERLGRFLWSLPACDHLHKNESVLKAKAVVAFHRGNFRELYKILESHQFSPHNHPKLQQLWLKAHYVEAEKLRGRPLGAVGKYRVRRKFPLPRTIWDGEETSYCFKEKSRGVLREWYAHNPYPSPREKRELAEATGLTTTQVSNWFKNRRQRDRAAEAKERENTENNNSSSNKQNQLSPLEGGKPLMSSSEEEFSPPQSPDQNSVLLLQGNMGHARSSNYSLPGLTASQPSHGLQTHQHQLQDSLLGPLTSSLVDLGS
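Six1/Eya2 binding was read as AlphaScreen signal after compounds were pinned into GST-Six1 plus His-tagged Eya2 (5X stock 250/500 nM) in pH 8.0 Tris/NaCl/TCEP buffer, beads added, then incubated 1 h, 37 C, dark.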
CtBP-E1A inh: inhibitors of CtBP/E1A interaction | activity change, % (concentration not given with the values) | 340,000 compounds, 0.49% hits | AlphaScreen GST-E1A/His-CtBP binding, 1536-well; active compounds read low | AID 651724; in the data active = activity change below about -65%; inconclusive = mostly about -30% to -63%; also: % is scaled to controls: 0 for no effect and ±100 for the full control effect
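Homogeneous bead-based format: GST-tagged E1A captured on glutathione donor beads, His-tagged CtBP on nickel acceptor beads; compounds precede bead addition by 2 h at 37 °C.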
TGFb SMAD3 inh: TGF-b pathway inhibition; HepG2 CAGA-GFP TGF-b/SMAD3 reporter, GFP fluorescence, 18 h; TGF-beta stimulated, 500 pg/mL final; Potency, µM (titrated, usually from 46.1 µM), for inactives: at the highest dose activity, negative = inhibition, actives largely listed as inhibitors; 410,000 compounds, 1.2% hits; also: potency is read from the fitted curve at half-maximal effect; % is scaled to controls: 0 for no effect and ±100 for the full control effect; nearly all actives have a fitted effect of over 65% in size
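Using HEPG2 CAGA-GFP reporter cells at 1000 cells/well, we pinned test compounds, stimulated with recombinant TGF-beta (500 pg/mL final) and measured total well GFP after 18 h.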
HepG2 viability: HepG2 cytotoxicity, counter-screen for TGF-b inhibitors; 410,000 compounds, 0.76% hits; Potency, µM (highest dose often 46.1 µM), for the others: top-dose activity change, negative = cytotoxicity, usual class: cytotoxic; AID 588856; HepG2 CAGA-GFP viability, ATP luminescence, 18 h; also: potency is read from the fitted curve at half-maximal effect
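HepG2 CAGA-GFP cells (1000/well, DMEM with 1% FBS) received compound, then TGF-beta at 500 pg/mL final, and were incubated 18 hours at 37 degrees C. Viability was read by CellTiter-Glo luminescence. Media-only wells were set as complete cell-killing and DMSO as no toxicity.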
* marks the source's active call; other numbers are inactive results; i = inactive; ? = inconclusive; . = not tested or not shown; [ ] = dose if it differs, or a comment. Most compounds without a hit are left out; they make up all but 2.8% or so of the library. Unless noted, calls follow the shape of the dose curve; as a rule, active = well fitted curve in the direction sought with a large enough effect; inconclusive = small, poorly fitted or top-dose-only effect, or another doubt; inactive = no such curve, though single readings can be large; an effect the other way counts as inactive or inconclusive.

SMILES | ATXN2 expr inh | ATXN viability | Six1-Eya2 blk | CtBP-E1A inh | TGFb SMAD3 inh | HepG2 viability
COCc1c(C(=O)N2CCN(C)CC2)cnn1-c1ncc2c(n1)-c1ccccc1CCC2 | . | i | . | . | . | .
Cc1sc(NC(=O)c2ccccc2)c(C(c2ccc(Cl)cc2)N2CCN(CCO)CC2)c1C (stereo not drawn) | ? | . | -24.1 | -13.0 | ? | -107.7%
CC(C)(C)NC(=O)NC(=O)C[n+]1ccc(Cc2ccc([N+](=O)[O-])cc2)cc1 | -27.1% | i | 0.1 | 1.9 | -2.1% | 3.16µM*
CCCCOC(=O)c1ccc(NC(=O)Cc2coc3ccc(C(C)C)cc23)cc1 | ? | ? | . | . | 11.2µM* | -38.7%
CCn1c2ccccc2c2cc(/C=N/NC(=O)c3ccncc3)ccc21 | ? | ? | -11.2 | -15.1 | 8.91µM* | -33.5%
NC(Cc1ccc(C(F)(F)F)cc1)c1csc(NC(=O)NCCc2ccccc2)n1 (stereo not drawn) | ? | ? | -5.9 | -5.4 | 14.1µM* | 11.2µM*
COC(=O)c1ccc2nc(-c3ccc(OC)c(OC)c3)c(Cc3ccccc3OC)n2c1 | -8.5% | ? | -4.1 | -0.9 | ? | -26.5%
COc1cc2c(Nc3ccc(Cl)c(Cl)c3F)ncnc2cc1OCC1C[C@@H]2CN(C)C[C@H]2C1 | 30.6µM* | . | . | . | . | .
O=C(NCc1ccc2c(c1)OCO2)c1ccccc1Cl | 13.2% | i | 5.3 | -0.1 | 22.0% | -6.9%
N#Cc1c(Cl)nsc1NC(=O)c1ccccc1 | 0.0% | i | 1.5 | 5.7 | 3.55µM* | -41.4%
O=C(/C=C/c1ccccc1)CCN1CCCCC1 | ? | ? | 8.1 | 1.0 | 11.2µM* | 20µM*
Cc1ccc(CCNS(=O)(=O)c2ccc3c(c2)CC(C)N3C(=O)C2CCC2)cc1 (stereo not drawn) | -21.2% | i | . | . | ? | 1.0%
CS(=O)(=O)c1ccc(C(=O)OCC(=O)Nc2cccnc2Cl)cc1[N+](=O)[O-] | 9.2% | i | -10.6 | -22.6 | ? | -93.5%
COC(=O)c1cc2oc(C)cc2n1Cc1ccc(Br)cc1F | 24.5% | i | . | . | -12.9% | -19.4%
COc1cc(/C=C2\SC(=S)N(C(Cc3ccccc3)C(=O)O)C2=O)ccc1O (stereo not drawn) | . | 12.6µM* | ? | . | -8.2% | 1.2%
CC(C)c1ccc(C2Sc3ccccc3NC3=C2C(=O)c2ccccc23)cc1 (stereo not drawn) | . | . | . | . | . | -36.2%
O=C(NCc1cccc(Br)c1)C1CCCCN1S(=O)(=O)c1ccc(F)cc1 (stereo not drawn) | 4.0% | i | . | . | ? | -37.9%
CC1=C(c2ccc(C)c(C)c2)S(=O)(=O)N(Cc2ccc(C(=O)NC(C)c3ccccc3)cc2)C1=O (stereo not drawn) | -1.0% | i | . | . | 2.8% | 1.5%
COC(=O)N=Nc1c(O)[nH]c2ccc(Br)cc12 | -24.6% | i | -18.3 | -12.0 | 7.1% | 9.8%
CCn1c(C)nc2cc(C(=O)N/N=C/c3cccc(OC)c3O)ccc21 | 14.1µM* | i | -79.9* | -92.8* | 0.1% | -4.9%
Cc1ccc(NS(=O)(=O)c2ccc(-c3cnc(C4CC4)o3)cc2)c(C)c1 | . | ? | -4.3 | . | 12.6µM* | -68.2%
Cc1cccc(C)c1NC(=O)N1CCC(C(N)=O)(N2CCCCC2)CC1 | 11.8% | i | . | . | -8.2% | 2.4%
O=[N+]([O-])c1ccc(NC(c2ccccc2)c2ccc3cccnc3c2O)cc1 (stereo not drawn) | 2.82µM* | i | -18.3 | -19.7 | -7.3% | -0.8%
COc1ccc([C@H]2CC(=O)C=C(c3ccccc3)C2)cc1OC | -26.1% | i | 13.8 | 21.6 | -12.1% | -20.8%
COCCCN1C(=O)c2[nH]nc(-c3ccccc3O)c2C1c1ccc(OCc2ccccc2)cc1 (stereo not drawn) | . | . | . | . | 20µM* | -111.7%
NC(=O)NC(=O)CC1S/C(=N/N=C/c2ccccc2)NC1=O (stereo not drawn) | 2.2% | i | 8.3 | -3.0 | -2.0% | -16.9%
Cc1ccc(NC(=O)Cn2c(=O)n(CCC(=O)NCCc3ccccc3)c(=O)c3ccccc32)cc1 | -6.1% | i | . | . | -7.5% | 0.9%
CS(=O)(=O)c1ccc(C(=O)OCC(=O)N2CC(=O)Nc3ccccc32)cc1[N+](=O)[O-] | . | . | . | . | -0.4% | 2.0%
